In all, about 360,000 compounds went through this assay and about 9,100 (2.5%) were called active. Inconclusive results (about 4%) are left out. Rule as the data show it: active = max response below about -50%; inconclusive = no clear call, values can overlap the other calls; inactive = above that. Only a selection was taken, and actives are over-represented in it overall.
target: D(3) dopamine receptor (Homo sapiens) (UniProt P35462); experiment: qHTS of D3 Dopamine Receptor Antagonist: qHTS; conditions: D3R cells, DiscoveRx beta-arrestin luminescence, antagonist mode; stronger effect = lower value
In short: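 Cells expressing the human receptor were seeded at 1500 cells/well, incubated overnight at 37 degrees C in 5% CO2, then exposed to library compounds with dopamine controls for 90 minutes at 37 degrees C before luminescent detection.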
% is scaled to controls: 0 for no effect and ±100 for the full control effect.

Sequence of D(3) dopamine receptor (Homo sapiens) (P35462 whole entry, looked up): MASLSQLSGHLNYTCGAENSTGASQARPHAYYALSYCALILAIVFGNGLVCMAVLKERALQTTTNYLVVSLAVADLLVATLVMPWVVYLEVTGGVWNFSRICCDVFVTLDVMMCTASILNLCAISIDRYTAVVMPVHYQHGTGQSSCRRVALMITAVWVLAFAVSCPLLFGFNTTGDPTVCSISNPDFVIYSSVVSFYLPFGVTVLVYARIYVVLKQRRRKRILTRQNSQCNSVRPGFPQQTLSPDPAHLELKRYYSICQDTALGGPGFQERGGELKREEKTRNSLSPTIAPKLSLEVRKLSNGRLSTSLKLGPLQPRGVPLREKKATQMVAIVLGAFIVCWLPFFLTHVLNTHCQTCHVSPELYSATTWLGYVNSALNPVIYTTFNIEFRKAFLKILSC

SMILES	max response, negative = inhibition
CN(C)CCOc1ccc(Cl)cc1C(C)(C)C	-51.2% (active)
CC(Oc1ccccc1[N+](=O)[O-])C(=O)N/N=C/c1ccoc1 (configuration not stated)	-27.6% (inactive)
COc1ccc(CC(=O)N/N=C/c2cc([N+](=O)[O-])cc(Br)c2O)cc1	-79.9% (active)
Cn1c(CC(=O)NNC(=O)c2ccccc2F)nc2ccccc21	5.88% (inactive)
CC(=O)NN=C(C)c1ccc(NC(=O)C2CC2)cc1	3.77% (inactive)
Cn1c(C(=O)NCCN2CCc3ccccc3C2)cc2c(=O)[nH]c3ccccc3c21	-59.2% (active)
CC(C)CCNC(=O)c1[nH]c(C(F)(F)F)nc1-c1ccccc1	0% (inactive)
COc1cc2[nH]c(=O)n(CCC(=O)NC3CCN(Cc4ccccc4)CC3)c(=O)c2cc1OC	-7.24% (inactive)
C[C@H]1CN([C@@H](C)CO)S(=O)(=O)c2ccc(Br)cc2O[C@H]1CN(C)C(=O)c1cnccn1	-8.27% (inactive)
COc1ccc(CC(N)c2csc(NC(=O)Nc3ccc(C(C)C)cc3)n2)cc1 (configuration not stated)	-12.1% (inactive)
Cc1ccc(NC(=O)C2CCCN2S(=O)(=O)c2cccc3cccnc23)c(C)c1 (configuration not stated)	9.44% (inactive)
C=CCNC(=S)N1CCc2[nH]c3ccccc3c2C1	-14.7% (inactive)
CC(C)OC(=O)CC(=O)CC(O)c1cccc([N+](=O)[O-])c1 (configuration not stated)	-17.6% (inactive)
Cc1ccc(N(C(=O)Cc2cccs2)C2C=CS(=O)(=O)C2)cc1Cl (configuration not stated)	9.44% (inactive)
C[C@@H]1CN([C@H](C)CO)S(=O)(=O)c2ccc(C#C[C@@H](C)O)cc2O[C@@H]1CN(C)Cc1ccc(-c2ccccc2)cc1	4.33% (inactive)
Cc1cc(Br)ccc1NC(=O)CCCOc1cc(=O)n(C)c2ccccc12	-20.6% (inactive)
Cc1ccccc1OCC(=O)Nc1ccc(N2CCN(C(=O)C(C)C)CC2)c(Cl)c1	26.3% (inactive)
COc1ccc(N2CCN(C(=O)CNC(=O)c3ccc(Br)o3)CC2)cc1	4.35% (inactive)
CC=CCn1c(SCCCc2ccccc2)nc2c1c(=O)[nH]c(=O)n2C	41.3% (inactive)
CN(Cc1ccc(C(F)(F)F)cc1)C(=O)[C@H]1O[C@@H](n2cnc3c(N)ncnc32)[C@H](O)[C@@H]1O	14.2% (inactive)
COc1ccc(-c2ccc(C(=O)NCCN3CCOCC3)c3occc23)c(C)c1	-78.2% (active)
O=C(COc1cc2oc(=O)c3c(c2cc1Cl)CCC3)NCCCN1CCOCC1	-19% (inactive)
Cc1cccc(C)c1NC(=O)CSc1nc2c([nH]1)c(=O)n(C)c(=O)n2C	-7.1% (inactive)

SMILES	max response, negative = inhibition
CC1(C(=O)Nc2cccnc2)Cc2c(-c3ccccc3)ccnc2O1 (configuration not stated)	25.1% (inactive)
CN1OC[C@@H]2CN(C(=O)c3cccnc3)[C@H](c3ccc(N4CCCCC4)cc3)C[C@@H]21	33.1% (inactive)
COc1ccc(-n2c(-c3ccc(Cl)cc3)n[nH]c2=S)c(OC)c1	15.8% (inactive)
CN1C[C@@H](CO)O[C@@H](n2cnc3c(N4CCN(CCO)CC4)ncnc32)C1	2.48% (inactive)
O=C(Nc1ccc(S(=O)(=O)N2CCc3ccccc3C2)cc1)c1ccccc1	19.5% (inactive)
CCOC(=O)C1CCCN(C(=O)c2ccc(N(C)C)cc2)CC1 (configuration not stated)	22.6% (inactive)
COc1ccc(S(=O)(=O)/N=C2\C=C(NS(=O)(=O)c3ccccc3)C(=O)c3ccccc32)cc1	-59.6% (active)
O=C(c1cccc(Cl)c1)N1CCN(Cc2ccccc2)CC1	7.13% (inactive)
O=C(Nc1ccc(C2CC2(Cl)Cl)cc1)c1cccc([N+](=O)[O-])c1 (configuration not stated)	-14.6% (inactive)
Cc1ccc(S(=O)(=O)Nc2nc3ccccc3nc2N2CCc3ccccc3C2)cc1	-50.8% (active)
CCN1CCN(CCCCOc2ccccc2F)CC1	-71.5% (active)
Cn1c(CCN2CCN(c3ccccn3)CC2)nc2cc(NS(=O)(=O)c3ccc(F)cc3)ccc21	0% (inactive)
CC(C)c1cccc(C(C)C)c1Nc1cn[nH]c1	157% (inactive)
CCS(=O)(=O)c1ccc(O)c(NC(=O)COc2ccc(Cl)cc2)c1	0.528% (inactive)
COC(=O)Cn1c2ccc(C)cc2c2nc(C)sc21	-14.2% (inactive)
CCn1c(O)c(N=NC2=NC(=O)CS2)c2cc(C)ccc21	-90.2% (active)
CN[C@H]1C[C@H]2c3cc(Oc4ccccc4C)ccc3CCN2C(=O)[C@H]1[C@H](C)O	23.3% (inactive)
Cc1ccc(-c2c[n+](CC(=O)Nc3ccccc3)c3n2CCC3)cc1	-65.6% (active)
O=C1CC[C@@H](C(=O)N2CSC[C@@H]2C(=O)Nc2ccc(C(F)(F)F)cc2)N1	-3.96% (inactive)
COc1ccc(C(CNC(=O)c2ccc(NS(=O)(=O)c3ccc(F)c(C)c3)cc2)N(C)C)cc1 (configuration not stated)	-15.4% (inactive)
Cn1c(-c2ccc(F)cc2)cnc1SCC(=O)NNC(=O)Cc1ccccc1	-14.6% (inactive)
CCOc1cc(C)c(S(=O)(=O)NCc2ccccn2)cc1C	4.2% (inactive)
COc1ccc(NC(=O)C[C@H]2C(=O)N(CCc3ccccc3)C[C@@H]2C)cc1	1.09% (inactive)

SMILES	max response, negative = inhibition
COC(=O)c1cc(NC(=O)Cc2ccccc2[N+](=O)[O-])ccc1Cl	-7.17% (inactive)
O=C(Nc1cc(S(=O)(=O)Nc2ccc(Cl)cc2)ccc1O)c1ccc(F)cc1F	-59.6% (active)
COc1ccc(Br)cc1/C=N/Nc1ccc(S(=O)(=O)Nc2ccccc2C(=O)O)cc1[N+](=O)[O-]	-66% (active)
Cc1ccc(CNC(=O)Nc2nnc([C@H]3C[C@H](O)[C@@H](CO)O3)s2)cc1	10.5% (inactive)
O=S(=O)(Nc1ccccc1Cl)c1cccc2nsnc12	-8.87% (inactive)
COc1ccc(CN2CCN(Cc3ccc(OC)c(OC)c3OC)CC2)cc1	-14% (inactive)
N#Cc1cccc(NC(=O)CN2CCCCCC2)c1	-64.8% (active)
O=C(NCc1ccccc1Cl)c1csc([C@@H]2O[C@H](CO)[C@@H](O)[C@H]2O)n1	0% (inactive)
CCOC(=O)[C@]12CCC=C1N(CCC1=CCCCC1)C(=O)[C@H](CC(=O)NCc1ccc(C)o1)C2	16.1% (inactive)
COc1ccc(C(C)(NC(C)=O)c2nc(-c3ccc(S(C)(=O)=O)cc3)cs2)cc1 (configuration not stated)	0.123% (inactive)
Cc1cc(O)ccc1-c1cc(C(=O)NCc2cc(C(F)(F)F)cc(C(F)(F)F)c2)[nH]n1	-17.9% (inactive)
O=C(Nc1ccccc1)O/N=C1/CCCc2occc21	-1.95% (inactive)
Cc1cc(=O)oc(C)c1C(=O)NCc1ccc(F)cc1	-14.8% (inactive)
CCCCCc1c(-c2ccc(OC)c(OC)c2)ncn1CCc1ccccc1OC	-3.21% (inactive)
CC(=O)NC(c1cccc(F)c1)c1nc(-c2cccc(F)c2)cs1 (configuration not stated)	2.77% (inactive)
O=C(CN1C(=O)c2cccc3cccc1c23)Nc1ccccc1	5.41% (inactive)
CC1(C(=O)Nc2cccc3c2CCCC3)CCN1C(=O)C1(c2ccccc2)CC1 (configuration not stated)	11.6% (inactive)
CCN(CC)c1ccc(/C=N/Nc2nc(C)cc(C)n2)c(O)c1	-81.5% (active)
Cc1cccc(N(C(=O)Cn2nnc(-c3ccc(C)o3)n2)C(C(=O)NC2CCCC2)c2ccncc2)c1 (configuration not stated)	12.8% (inactive)
CN(c1ccc(C(=O)N2CCc3ccccc3C2)cc1)S(C)(=O)=O	30.4% (inactive)
COc1ccc2c(-c3ccccc3)cc(SCC(=O)N(C)C3CCS(=O)(=O)C3)nc2c1 (configuration not stated)	0.687% (inactive)
Cc1ccc(CN2CCN(Cc3ccc(OCCO)cc3)CC2CCO)o1 (configuration not stated)	4.23% (inactive)
O=C(Nc1cccc2cccnc12)c1ccc2sc([C@H]3C[C@H](O)[C@@H](CO)O3)nc2c1	119% (inactive)

SMILES	max response, negative = inhibition
COc1cccc(C(O)c2nc(-c3ccc(C)c(C)c3)cs2)c1 (configuration not stated)	0% (inactive)
CCOCCC(=O)Nc1ccc2c(c1)c(=O)n(C)n2-c1ccc2ccccc2c1	-26.6% (inactive)
N#CCCN(C(=S)Nc1ccc(Cl)c(Cl)c1)C1CCCCC1	2.54% (inactive)
Cc1sc2ccccc2c1CNC[C@H]1O[C@@H](n2ccc(=O)[nH]c2=O)[C@H](O)[C@@H]1O	23.7% (inactive)
Cc1ccc2cccc([N+](=O)[O-])c2n1	0% (inactive)
Cc1cc(=O)c2ccc(NC(=O)c3ccccc3)cc2[nH]1	13.3% (inactive)
COC(=O)[C@@]12C[C@@H](CC(=O)NCCCCc3ccccc3)C(=O)N(CCc3ccc(OC)c(OC)c3)C1=CCC(C)(C)C2	-7.78% (inactive)
COC(=O)[C@H]1C[C@H](OC(=O)NCc2ccccc2)[C@@]2(O)CN(S(=O)(=O)c3ccc(C)cc3)CC2[C@H]1C(=O)OC (some centres not stated)	-0.452% (inactive)
C/C(=N\NC(=O)Cc1ccc(Cl)cc1)c1ccccn1	-93.2% (active)
COCCNC(=O)C1CCCN(Cc2ccccc2Cl)CC1 (configuration not stated)	57.8% (inactive)
C[C@@H]1CN([C@@H](C)CO)C(=O)c2c(c3ccccc3n2C)-c2ccccc2CO[C@H]1CN(C)C(=O)C1CC1	5.32% (inactive)
CN(Cc1c(F)cccc1Cl)C(=O)COC(=O)Cn1cnc2ccccc2c1=O	16% (inactive)
C#Cc1cc(N2CCN(C(=O)c3ccoc3)CC2)n2nc(-c3cccc(Cl)c3)cc2n1	44.3% (inactive)
c1ccc(Cc2c(-c3ccco3)nc3c4ccccc4ccn23)cc1	21.1% (inactive)
CC1(C2CC2)NC(=O)N(CC(=O)N2CCN(c3ccccc3F)CC2)C1=O (configuration not stated)	-14.5% (inactive)
CC1(C)Cc2ccccc2/C(=C/C(=O)c2ccccc2)N1	3.22% (inactive)
COc1ccc(S(=O)(=O)N2CCCC2)c(C)c1C	-3.98% (inactive)
CCc1ccccc1NC(=S)N(CCN1CCCCCC1)Cc1ccco1	-28.8% (inactive)
Cc1cc(Br)cn2c(Cc3ccccc3C(F)(F)F)c(C3CCCCC3)nc12	-18.2% (inactive)
CCCCN1CC(N2CCN(Cc3cccc(C)c3)CC2)CS1(=O)=O (configuration not stated)	0.736% (inactive)
Cn1c(=O)[nH]c(=O)c2c1nc(N1CCN(CCO)CC1)n2CCSc1nc2ccccc2s1	-66.2% (active)
O=C(Nc1nccs1)C1CCCN1S(=O)(=O)c1cccc2cccnc12 (configuration not stated)	-56.6% (active)
CCc1ccc2c(c1)C1(NN=C(c3ccccc3)S1)C(=O)N2 (configuration not stated)	-60.6% (active)

Reference: PubChem BioAssay AID652054 (National Center for Advancing Translational Sciences (NCATS), 2013)
